For 18 compounds, Potency results are on record in PubChem BioAssay (NCATS).

Assay [1] in a line: qHTS of pediatric cancer cell lines to identify multiple opportunities for drug repurposing: Confirmatory screen for control Hh wild type fibroblast cells (AID 1347121). Also: nearly all actives have a fitted effect of over 70% in size. Also: potency is read from the fitted curve at half-maximal effect. The following applies: viability qHTS; series mostly up to 45.9 µM. In a few lines: (§1)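 Cells (500-1,000/well) rested 5 h, then received compounds for 48 h; metabolically active cells were measured by CellTiter-Glo luminescence. Final concentrations spanned up to 46 µM (MIPE, 11-point) or 0.59 nM-46 µM (NPC, 8-point) in primary screens, 11-point in follow-ups.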

Assay [2] in a line: qHTS of pediatric cancer cell lines to identify multiple opportunities for drug repurposing: Confirmatory screen for U-2 OS cells (AID 1347122). Also: nearly all actives have a fitted effect of over 65% in size. Also: potency is read from the fitted curve at half-maximal effect. To be noted: U-2 OS osteosarcoma cell viability; series mostly up to 45.9 µM. In a few lines: as §1
(In general: In qHTS, concentration-response curves come from the screen itself.)

A short description of assay [3]: qHTS of pediatric cancer cell lines to identify multiple opportunities for drug repurposing: Confirmatory screen for RD cells (AID 1347124).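 Also: cells exposed to compound for 48 h before viability readout; nearly all actives have a fitted effect of over 65% in size.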 Also: potency is read from the fitted curve at half-maximal effect. The following applies: RD rhabdomyosarcoma cell viability; series mostly up to 45.9 µM. In a few lines: as §1
Assay [4] in a line: qHTS of pediatric cancer cell lines to identify multiple opportunities for drug repurposing: Confirmatory screen for Rh18 cells (AID 1347125). Also: nearly all actives have a fitted effect of over 55% in size. Also: potency is read from the fitted curve at half-maximal effect. To be noted: Rh18 rhabdomyosarcoma cells, viability; series mostly up to 45.9 µM. In a few lines: as §1
The nature of assay [5]: qHTS of pediatric cancer cell lines to identify multiple opportunities for drug repurposing: Confirmatory screen for Rh30 cells (AID 1347126). Also: nearly all actives have a fitted effect of over 55% in size. Also: potency is read from the fitted curve at half-maximal effect. To be noted: Rh30 rhabdomyosarcoma cell viability; series mostly up to 45.9 µM. In a few lines: as §1
A short description of assay [6]: qHTS of pediatric cancer cell lines to identify multiple opportunities for drug repurposing: Confirmatory screen for Saos-2 cells (AID 1347127). Also: nearly all actives have a fitted effect of over 60% in size. Also: potency is read from the fitted curve at half-maximal effect. To be noted: Saos-2 osteosarcoma cell viability; series mostly up to 45.9 µM. In a few lines: as §1
A short description of assay [7]: qHTS of pediatric cancer cell lines to identify multiple opportunities for drug repurposing: Confirmatory screen for OHS-50 cells (AID 1347128).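 Also: compound exposure lasted 48 h at 37 degrees C; nearly all actives have a fitted effect of over 55% in size.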 Also: potency is read from the fitted curve at half-maximal effect. To be noted: OHS-50 osteosarcoma cells viability; series mostly up to 45.9 µM. In a few lines:
as §1

Assay [8] in a line: qHTS of pediatric cancer cell lines to identify multiple opportunities for drug repurposing: Confirmatory screen for SK-N-SH cells (AID 1347129).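 Also: cells exposed to compound for 48 h before viability read; nearly all actives have a fitted effect of over 60% in size.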 Also: potency is read from the fitted curve at half-maximal effect. The following applies: SK-N-SH neuroblastoma cell viability; series mostly up to 46.1 µM. In a few lines:
as §1

Assay [9] relates to Zika virus NS2B-NS3 protease. The experiment in a line: Primary screen GU AMC qHTS for Zika virus inhibitors (AID 1347154). Also: nearly all actives have a fitted effect of over 70% in size. The following applies: Zika NS2B-NS3 unlinked protease, AMC fluorogenic substrate; series mostly up to 54.1 µM. In a few lines: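 Fluorogenic AMC-substrate cleavage by noncovalent NS2B-NS3 protease complex (25 nM, pH 8.0 Tris buffer with Tween 20) followed for 15 minutes at room temperature (~20% conversion). Percent inhibition from ex340/em450 signal change, fitted by 4-parameter Hill equation.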

Assay [10] concerns Zika virus NS2B-NS3 protease (unlinked complex). The experiment in a line: Primary screen GU Rhodamine qHTS for Zika virus inhibitors: Unlinked NS2B-NS3 protease assay (AID 1347159). Also: nearly all actives have a fitted effect of over 60% in size. The following applies: Recombinant ZIKV NS2B-NS3 protease, Rhodamine110 substrate fluorescence; series mostly up to 107 µM. In a few lines:
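Buffer 10 mM Tris-HCl pH 8.0, 0.01% Tween 20. Unlinked protease 25 nM; compound preincubation 15 min, RT, protected from light. Substrate Rhod110, 1.5 microM; ~15% conversion in 15 min.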

Assay [11] is described as follows: qHTS of pediatric cancer cell lines to identify multiple opportunities for drug repurposing: Confirmatory screen for Rh41 cells (AID 1347123).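 Also: 48 h compound exposure; nearly all actives have a fitted effect of over 60% in size.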 Also: potency is read from the fitted curve at half-maximal effect. The following applies: Rh41 rhabdomyosarcoma cells, viability/cytotoxicity qHTS; series mostly up to 45.9 µM. In a few lines: as §1
Assay [12] deals with Zika virus NS2B-NS3 protease (linked construct). The experiment in a line: Primary screen NINDS Rhodamine qHTS for Zika virus inhibitors (AID 1347160). Also: nearly all actives have a fitted effect of over 55% in size. The following applies: purified NS2B-NS3 protease, Rhodamine110 substrate fluorescence; series mostly up to 57.1 µM. In a few lines:
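Aprotinin served as in-plate control. Conditions: 25 nM linked NS2B-NS3, pH 8.0 Tris buffer, titrated compounds, 15 min preincubation and 15 min reaction with 1.5 microM Rhod110 substrate at room temperature.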

Results filed as inconclusive are left out. Active and inactive are the calls of the source. Calls follow the shape of the dose curve; as a rule, active = well fitted curve in the direction sought with a large enough effect; inconclusive = small, poorly fitted or top-dose-only effect, or another doubt; inactive = no such curve, though single readings can be large; an effect the other way counts as inactive or inconclusive.

In the case of `Cc1cnc(-c2cc(N3CCN(C(=O)CCS(C)(=O)=O)CC3)ncc2Cl)c(C)c1`, the Potency result in [1], in [2], in assay [3], in [4], in [5] and in assay [6] was “inactive” in each case. For the same compound, the Potency result in assay [7], in assay [8], in assay [9] and in assay [10] was “inactive” each time.

Regarding `Cc1cc(CS(=O)(=O)c2ccccc2)cc(OCc2ccc(CN3CCC[C@H]3CO)cc2)c1`, the Potency entry in assay [1], in assay [3], in assay [5], in assay [6] and in assay [9] was “inactive” in each case. Besides, the Potency in [11] was 16.5 µM (active).

For `CO[C@H]1/C=C\O[C@@]2(C)Oc3c(C)c(O)c4c(O)c(c(C=NN5CCN(C6CCCC6)CC5)c(O)c4c3C2=O)NC(=O)C(C)=CC=C[C@H](C)[C@H](O)[C@@H](C)[C@@H](O)[C@@H](C)[C@H](OC(C)=O)[C@H]1C`, the Potency entry in assay [1], in assay [2], in [3] and in assay [8] was “inactive” each time. For the same compound, the Potency in assay [11] is 20.8 µM (active); in [6] it was 20800 nM (active).

In the case of `CC1C(=O)OC2C(O)C34C5CC(C(C)(C)C)C36C(OC(=O)C6O)OC4(C(=O)O5)C12O` (stereo unspecified), the Potency result in [1], in assay [2], in assay [11], in assay [3], in assay [4] and in assay [6] was “inactive” throughout. The Potency entry in assay [7], in assay [8] and in assay [9] was “inactive” in each case.

On to `C[C@@H]1C[C@H]2[C@@H]3CCC4=CC(=O)C=C[C@]4(C)[C@@]3(F)[C@@H](O)C[C@]2(C)[C@@]1(O)C(=O)CO`, for which the Potency entry in assay [2], in [11], in assay [3], in assay [5], in assay [6] and in [7] was “inactive” each time. The Potency entry in assay [8] and in assay [9] was “inactive” each time.

On to `O=C1NC(=O)C(c2cnc3ccccn23)=C1c1cn2c3c(cccc13)CN(C(=O)N1CCOCC1)CC2`, for which the Potency entry in assay [2], in [3], in assay [5], in [6] and in [10] was “inactive” each time. For the same compound, the Potency is 0.0185 µM (active) in assay [11] and 10400 nM (active) in assay [7].

Take `CCC(=O)OCC(=O)[C@@]1(OC(=O)CC)[C@@H](C)C[C@@H]2[C@H]3CCC4=CC(=O)C=C[C@]4(C)[C@@]3(F)[C@@H](O)C[C@@]21C`: the Potency entry in assay [2], in assay [3], in [5], in assay [6], in [7] and in assay [9] was “inactive” in each case. The Potency in [11] was 14.7 µM (active); in [8], 20.9 µM (active).

For `NC(N)=Nc1nc(CSCCC(N)=NS(N)(=O)=O)cs1`, the Potency result in assay [2], in assay [11], in assay [3], in assay [5], in assay [6] and in assay [7] was “inactive” each time. For the same compound, the Potency result in assay [8] and in assay [9] was “inactive” each time.

Consider `CON(C)C(=O)N1N=C(c2cc(F)ccc2F)S[C@]1(CCCN)c1ccccc1`, for which the Potency entry in assay [1], in [5] and in [9] was “inactive” in each case. Further, the Potency in [2] is 46.5 nM (active); in assay [11], 0.0185 µM (active); in assay [3], 46.5 nM (active); in assay [6] it was 5.9 nM (active); in assay [7], 5.2 nM (active).

Turning to `Nc1ccc(-c2ccc3ncc4ccc(=O)n(-c5cccc(C(F)(F)F)c5)c4c3c2)cn1`, the Potency in [2] is 185 nM (active); in assay [11], 0.0369 µM (active); in assay [3], 233 nM (active); in assay [4], 928 nM (active); in assay [5], 0.329 µM (active); in assay [6], 329 nM (active). Besides, the Potency was 261 nM (active) in [7] and 0.296 µM (active) in assay [8]. Also, the Potency entry in [9], in assay [10] and in assay [12] was “inactive” in each case.

For `Cc1c(C(=O)Nc2ccc(N3C[C@@H](C)O[C@@H](C)C3)nc2)cccc1-c1ccc(OC(F)(F)F)cc1`, the Potency result in [1], in [3], in assay [8], in assay [9] and in assay [10] was “inactive” throughout. For the same compound, the Potency in assay [2] is 18500 nM (active); in assay [11], 16.5 µM (active).

In the case of `Cc1cccc(-c2[nH]c(C(C)(C)C)nc2-c2ccc3c(c2)OCO3)n1`, in assay [1], the Potency was 8.27 µM (active). Further, the Potency result in assay [9] is “inactive”.

On to `Nc1ccn([C@@H]2O[C@H](CO)[C@@H](O)[C@H]2O)c(=O)n1`, for which the Potency entry in [1], in [2], in assay [4] and in assay [9] was “inactive” in each case.

As for `Cc1ccc(C(=O)N(CCCN)[C@@H](c2nc3cc(Cl)ccc3c(=O)n2Cc2ccccc2)C(C)C)cc1`, the Potency result in assay [1] and in assay [9] was “inactive” throughout. Moreover, the Potency in assay [2] was 60.3 nM (active); in assay [11], 0.024 µM (active); in assay [3], 2400 nM (active); in [5], 38 µM (active); in assay [6], 67.6 nM (active); in assay [8], 12.1 µM (active).

Regarding `CC1(COc2ccc3c(c2)ncn3-c2ccc3cccc(N4CCC(N)CC4)c3n2)COC1`, the Potency entry in assay [1], in [3], in assay [4], in assay [6], in assay [9] and in [10] was “inactive” in each case. The Potency result in assay [12] was “inactive”. In addition, the Potency in assay [2] was 10400 nM (active); in assay [11], 8.27 µM (active); in assay [8] it was 10.5 µM (active).

For `COC(=O)[C@H](c1ccccc1Cl)N1CCc2sccc2C1`, the Potency result in [2], in [11], in [3], in assay [5], in assay [6] and in assay [7] was “inactive” each time. Moreover, the Potency entry in assay [8] and in assay [9] was “inactive” in each case.

Regarding `CC(C)CN(C[C@H](O)[C@H](Cc1ccccc1)NC(=O)O[C@H]1CCOC1)S(=O)(=O)c1ccc(N)cc1`, the Potency entry in assay [2], in assay [11], in assay [3], in [4], in [5] and in assay [6] was “inactive” throughout. For the same compound, the Potency entry in [7], in assay [8] and in [9] was “inactive” each time.

As for `CCN(CCO)CCCOc1ccc2c(Nc3cc(CC(=O)Nc4cccc(F)c4)[nH]n3)ncnc2c1`, the Potency result in assay [1], in [2], in assay [3], in assay [5], in assay [6] and in assay [9] was “inactive” in each case. In addition, the Potency entry in assay [10] was “inactive”.
